Data reported in article PMC11006913.

target: PROP1 (Homo sapiens, UniProt O75360 56-141); experiment: PBM; 200 nM protein, PBS; conditions: dsDNA, one strand shown
Sequence (O75360 56-141): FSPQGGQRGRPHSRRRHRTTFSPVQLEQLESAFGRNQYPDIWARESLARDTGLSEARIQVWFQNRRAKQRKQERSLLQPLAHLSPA

| Sequence | binding signal |
| --- | --- |
| CGGGAGCC | 6.62 upbm affinity estimate (log intensity, higher = more binding, comparable within an allelic series) |
| CTGGACGC | 6.69 upbm affinity estimate (log intensity, higher = more binding, comparable within an allelic series) |
| CGGTGCCA | 6.41 upbm affinity estimate (log intensity, higher = more binding, comparable within an allelic series) |

target: PROP1 (Homo sapiens, UniProt O75360 56-141, R99H); experiment: PBM; 200 nM protein, PBS; conditions: dsDNA, one strand shown
Sequence (O75360 56-141 R99H): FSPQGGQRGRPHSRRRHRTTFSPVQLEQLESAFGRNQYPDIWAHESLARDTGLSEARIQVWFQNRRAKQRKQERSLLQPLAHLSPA

| Sequence | binding signal |
| --- | --- |
| CGGGAGCC | 6.7 upbm affinity estimate (log intensity, higher = more binding, comparable within an allelic series) |
| CTGGACGC | 6.62 upbm affinity estimate (log intensity, higher = more binding, comparable within an allelic series) |
| CGGTGCCA | 6.46 upbm affinity estimate (log intensity, higher = more binding, comparable within an allelic series) |

target: HOXC9 (Homo sapiens, UniProt P31274 178-260, R222W); experiment: PBM; 200 nM protein, PBS; conditions: dsDNA, one strand shown
Sequence (P31274 178-260 R222W): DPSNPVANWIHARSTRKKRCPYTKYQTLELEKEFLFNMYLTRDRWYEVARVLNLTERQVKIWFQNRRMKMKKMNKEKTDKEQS

| Sequence | binding signal |
| --- | --- |
| CGGGAGCC | 9.69 upbm affinity estimate (log intensity, higher = more binding, comparable within an allelic series) |
| GGGCACGA | 9.89 upbm affinity estimate (log intensity, higher = more binding, comparable within an allelic series) |
| GCCCCAGC | 9.7 upbm affinity estimate (log intensity, higher = more binding, comparable within an allelic series) |
| CTGGACGC | 9.74 upbm affinity estimate (log intensity, higher = more binding, comparable within an allelic series) |
| AGCCCGGC | 9.67 upbm affinity estimate (log intensity, higher = more binding, comparable within an allelic series) |
| CGGTCCAG | 9.63 upbm affinity estimate (log intensity, higher = more binding, comparable within an allelic series) |
| CCCCAGGG | 9.62 upbm affinity estimate (log intensity, higher = more binding, comparable within an allelic series) |
| AGGACGTG | 9.71 upbm affinity estimate (log intensity, higher = more binding, comparable within an allelic series) |
| CACCATTA | 10.6 upbm affinity estimate (log intensity, higher = more binding, comparable within an allelic series) |
| AGCCGACC | 9.74 upbm affinity estimate (log intensity, higher = more binding, comparable within an allelic series) |
| AGGGACCC | 9.54 upbm affinity estimate (log intensity, higher = more binding, comparable within an allelic series) |
| AGACCAGG | 9.71 upbm affinity estimate (log intensity, higher = more binding, comparable within an allelic series) |
| AGGCTCCC | 9.47 upbm affinity estimate (log intensity, higher = more binding, comparable within an allelic series) |
| GGGGGGCA | 9.28 upbm affinity estimate (log intensity, higher = more binding, comparable within an allelic series) |
| CGGTGCCA | 9.58 upbm affinity estimate (log intensity, higher = more binding, comparable within an allelic series) |
| GGGCCCCC | 9.4 upbm affinity estimate (log intensity, higher = more binding, comparable within an allelic series) |
| CCTAGACG | 9.82 upbm affinity estimate (log intensity, higher = more binding, comparable within an allelic series) |
| CCTCCAGG | 9.67 upbm affinity estimate (log intensity, higher = more binding, comparable within an allelic series) |
| CCGTTATA | 10.3 upbm affinity estimate (log intensity, higher = more binding, comparable within an allelic series) |

target: PROP1 (Homo sapiens, UniProt O75360 56-141, F88S); experiment: PBM; 200 nM protein, PBS; conditions: dsDNA, one strand shown
Sequence (O75360 56-141 F88S): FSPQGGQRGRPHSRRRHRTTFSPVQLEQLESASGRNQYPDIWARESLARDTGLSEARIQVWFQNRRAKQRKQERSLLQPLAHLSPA

| Sequence | binding signal |
| --- | --- |
| CGGGAGCC | 6.53 upbm affinity estimate (log intensity, higher = more binding, comparable within an allelic series) |
| CTGGACGC | 6.59 upbm affinity estimate (log intensity, higher = more binding, comparable within an allelic series) |
| CGGTGCCA | 6.5 upbm affinity estimate (log intensity, higher = more binding, comparable within an allelic series) |
